Compound activity deposited in PubChem BioAssay by National Center for Advancing Translational Sciences (NCATS).
KDM5B inhibitor: Primary screen for KDM5B Histone Demethylases FDH-coupled qHTS. Lysine-specific demethylase 5B (Homo sapiens), Q9UGL1. KDM5B demethylase, FDH-coupled NADH fluorescence (FDH is formaldehyde dehydrogenase). Potency, µM (highest dose often 57.7 µM), usual class: inhibitors. actives 2.6% (n = 220,000); active means well fitted inhibition curve with a large enough effect; further: 0% is about no effect; nearly all actives have a fitted effect of over 70% in size
Target sequence (Q9UGL1 whole entry, looked up): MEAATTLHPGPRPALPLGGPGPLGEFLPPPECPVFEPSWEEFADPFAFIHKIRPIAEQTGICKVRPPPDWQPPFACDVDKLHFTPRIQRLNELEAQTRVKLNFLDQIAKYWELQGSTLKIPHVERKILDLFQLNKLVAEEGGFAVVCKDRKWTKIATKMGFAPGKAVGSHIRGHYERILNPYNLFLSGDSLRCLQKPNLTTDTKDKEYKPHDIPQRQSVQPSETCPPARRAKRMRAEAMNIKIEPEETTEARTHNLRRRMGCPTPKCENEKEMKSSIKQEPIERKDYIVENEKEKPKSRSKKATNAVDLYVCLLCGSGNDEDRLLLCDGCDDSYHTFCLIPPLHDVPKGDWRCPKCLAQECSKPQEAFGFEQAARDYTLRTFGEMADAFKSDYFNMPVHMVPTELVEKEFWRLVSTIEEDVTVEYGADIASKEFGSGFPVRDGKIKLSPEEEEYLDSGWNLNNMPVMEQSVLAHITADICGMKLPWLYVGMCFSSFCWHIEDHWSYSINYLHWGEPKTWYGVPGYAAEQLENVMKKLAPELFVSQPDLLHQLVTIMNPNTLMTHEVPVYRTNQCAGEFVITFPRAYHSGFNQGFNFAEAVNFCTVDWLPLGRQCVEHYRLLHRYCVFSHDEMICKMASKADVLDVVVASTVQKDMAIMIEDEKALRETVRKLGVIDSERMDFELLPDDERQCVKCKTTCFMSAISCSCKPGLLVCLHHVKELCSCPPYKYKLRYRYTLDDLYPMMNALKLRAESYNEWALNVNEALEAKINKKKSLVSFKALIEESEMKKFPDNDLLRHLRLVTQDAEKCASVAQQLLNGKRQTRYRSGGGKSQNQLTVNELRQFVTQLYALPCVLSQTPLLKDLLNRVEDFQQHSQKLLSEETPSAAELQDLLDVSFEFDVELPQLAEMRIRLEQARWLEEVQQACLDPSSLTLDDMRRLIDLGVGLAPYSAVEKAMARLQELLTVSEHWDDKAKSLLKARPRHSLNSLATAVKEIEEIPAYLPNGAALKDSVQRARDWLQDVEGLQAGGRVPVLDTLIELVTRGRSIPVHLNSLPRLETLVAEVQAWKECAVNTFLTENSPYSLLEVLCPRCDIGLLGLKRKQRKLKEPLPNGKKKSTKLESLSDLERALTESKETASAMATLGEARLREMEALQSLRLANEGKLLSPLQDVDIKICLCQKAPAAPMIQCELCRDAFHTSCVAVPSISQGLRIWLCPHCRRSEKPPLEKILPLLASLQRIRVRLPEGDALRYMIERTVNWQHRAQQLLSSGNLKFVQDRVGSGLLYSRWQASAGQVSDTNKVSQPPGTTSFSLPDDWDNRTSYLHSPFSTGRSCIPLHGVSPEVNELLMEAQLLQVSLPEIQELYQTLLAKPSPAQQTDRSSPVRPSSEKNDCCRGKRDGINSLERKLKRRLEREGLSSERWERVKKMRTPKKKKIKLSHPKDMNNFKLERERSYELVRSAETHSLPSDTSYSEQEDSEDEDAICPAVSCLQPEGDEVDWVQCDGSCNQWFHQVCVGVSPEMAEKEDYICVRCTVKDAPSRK
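qHTS format, multiple compound concentrations. Buffer 50 mM HEPES pH 7.5/0.01% Tween-20; 200 nM KDM5BΔAP final; 10 min compound preincubation; substrate-mix levels 12.5 µM peptide, 25 µM α-KG, 0.25 mM NAD⁺; 30 min RT; ΔRFU.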
Numbers without * were called inactive; ! = not active in a repeat. The entries come from a sample that favours hits as a whole. Potency means the concentration at half of the fitted maximal effect.

How did Cc1cccc(OCCc2noc(C3CCCCN3)n2)c1 (centres undefined) do in these assays?
KDM5B inhibitor: inactive

How did CS(=O)(=O)N1CCOc2ccc(CCC(=O)NCCCN3CCOCC3)cc2C1 do in these assays?
KDM5B inhibitor: inactive

How did CCCNc1nc(-c2ccc(NC(C)=O)cc2F)cs1 do in these assays?
KDM5B inhibitor: inactive

Results for CC(C)=CCC/C(C)=C/C=N/NC(=S)Nc1ccc(C)cc1 ?
KDM5B inhibitor: inactive

How did O=C1c2cccn2CC(CNS(=O)(=O)Cc2ccccc2)N1Cc1ccccc1 (centres undefined) do in these assays?
KDM5B inhibitor: inactive

How did C=CCN1C(=O)S/C(=C/c2cn(CC(=O)O)c3ccccc23)C1=O do in these assays?
KDM5B inhibitor: inactive

How did COC(=O)c1c(C)[nH]c(C(=O)NCCc2ccc(Cl)cc2)c1C do in these assays?
KDM5B inhibitor: inactive

How did C[C@@H]1C(=O)O[C@H]2[C@H]1CC[C@@]1(C)Cc3sc(NC(=O)c4ccc(N(C)C)cc4)nc3[C@@H](C)[C@H]21 do in these assays?
KDM5B inhibitor: 28µM*

Results for CCCCNC(=O)c1cccc(I)c1 ?
KDM5B inhibitor: inactive

What do the screens show for `Cc1ccc(Cl)cc1Nc1nc(N)c(C(=O)c2ccccc2F)s1`?
KDM5B inhibitor: inactive

How did CCOC(=O)C(=O)Nc1ccc(N(C)C(C)=O)cc1 do in these assays?
KDM5B inhibitor: inactive

How did O=C(O)[C@@H]1CN(Cc2ccccc2)C[C@@H]1C(=O)N1CCN(c2ccccn2)CC1 do in these assays?
KDM5B inhibitor: 22µM*

What do the screens show for `O=C1c2cnc(-c3ccccc3)nc2OCCN1Cc1ccccc1`?
KDM5B inhibitor: inactive

How did CCOC(=O)C(O)(c1c(C)[nH]c2ccccc12)C(F)(F)F (centres undefined) do in these assays?
KDM5B inhibitor: inactive

What do the screens show for `CN(C)C(=O)c1cc(-c2ccccc2F)cc2c1OCCN2Cc1cccnc1`?
KDM5B inhibitor: inactive

Results for CC1=C[C@@H](CN2CCN(c3ccccc3)CC2)[C@H](C(C)C)C[C@H]1Cc1nnc(-c2cncn2C)o1 ?
KDM5B inhibitor: inactive

Results for COc1ccc(N(C(=O)c2cccs2)C2C=CS(=O)(=O)C2)c(OC)c1 (centres undefined) ?
KDM5B inhibitor: inactive

What do the screens show for `COc1ccc(C(=O)Oc2ccccc2Cl)cc1Br`?
KDM5B inhibitor: inactive

Results for COc1ccc2cc(C(=O)O)nnc2c1 ?
KDM5B inhibitor: inactive

What do the screens show for `CCCN1CCN(c2nnc(-n3cccc3CN3CCN(C4CCCCC4)CC3)s2)CC1`?
KDM5B inhibitor: inactive

What do the screens show for `COc1ccc(-c2ccc3c(c2)C(=O)N2CC[C@H](NC(=O)C4CCCC4)[C@H]2C(=O)N3)c(OC)c1`?
KDM5B inhibitor: 32µM*

How did N#Cc1ccccc1CN1CCN(c2oc(C3CC3)nc2C#N)CC1 do in these assays?
KDM5B inhibitor: inactive

What do the screens show for `CC(C)N1CCC(F)(c2nc(-c3ccccc3)no2)CC1`?
KDM5B inhibitor: inactive

Results for COc1cccc(NC(=O)CCc2ncc(-c3ccccc3)o2)c1 ?
KDM5B inhibitor: inactive

What do the screens show for `CCCC(C)N1CC2(CCN(C(=O)c3c(CC)noc3C)CC2)OC1=O` (centres undefined)?
KDM5B inhibitor: inactive

What do the screens show for `CCCc1cc(C(=O)Nc2ccccc2SC)cs1`?
KDM5B inhibitor: inactive

Results for Cc1noc(C)c1-c1cc2cc(C(C)C)oc2c(N2CCN(C)CC2)n1 ?
KDM5B inhibitor: inactive

Results for CN(C)c1cccc(-c2cnc(NC(=O)C3CCOCC3)c3c2CCO3)c1 ?
KDM5B inhibitor: inactive

How did Nc1ccc(C(=O)OC2CCCC2)cc1 do in these assays?
KDM5B inhibitor: inactive

What do the screens show for `O=C(NCc1ccoc1)c1ccc2nc(-c3ccc(F)cc3)cn2c1`?
KDM5B inhibitor: 25µM*

What do the screens show for `CCN(Cc1ccncc1)C(=O)c1cc(-c2cnn(CC)c2)nc2cc(C)ccc12`?
KDM5B inhibitor: 28µM*

Results for CC(C)c1noc(CCCC(=O)Nc2cccc(OC3CCCC3)c2)n1 ?
KDM5B inhibitor: inactive

Results for Cc1ccc(S(=O)(=O)NCc2c(C)nn(Cc3ccccc3)c2C)cc1C ?
KDM5B inhibitor: inactive

How did C=CCNC(=O)c1ccn2cncc2c1 do in these assays?
KDM5B inhibitor: inactive

What do the screens show for `Cc1ccc(-c2ncc3c(n2)OCCN(c2ccccc2)C3=O)cc1F`?
KDM5B inhibitor: inactive

How did Cn1nc(C(=O)NCc2nnc3n2CCCCC3)c2ccccc2c1=O do in these assays?
KDM5B inhibitor: inactive

How did O[C@H]1[C@H](NCc2ccc(OC(F)(F)F)cc2)[C@H]2CO[C@H](O2)[C@@H]1N1CCC(Cc2ccccc2)CC1 do in these assays?
KDM5B inhibitor: inactive

How did CC(C)c1nccn1CCCNC(=O)c1ccc(N2CCCC(CO)C2)nc1 (centres undefined) do in these assays?
KDM5B inhibitor: inactive

What do the screens show for `COc1ccc(Cl)cc1-c1ccc2c(c1)C(=O)N1CCN(C(=O)c3ccc(N(C)C)cc3)C[C@@H]1C(=O)N2`?
KDM5B inhibitor: 32µM*

How did COc1ccc(CN2Cc3[nH]cnc3C[C@H]2C(=O)NCc2ccccc2)c2ccccc12 do in these assays?
KDM5B inhibitor: 40µM*

Results for O=c1oc2ccccc2c(NCc2ccccc2)c1NS(=O)(=O)c1cccc(F)c1 ?
KDM5B inhibitor: inactive

What do the screens show for `CS(=O)(=O)Nc1ccccc1CNC(=O)CC1CCCCC1`?
KDM5B inhibitor: inactive

What do the screens show for `CN(C)C[C@@H]1CN(Cc2ccccc2)C[C@H]1NC(=O)c1cnco1`?
KDM5B inhibitor: inactive

What do the screens show for `O=C(NCc1cccc(F)c1)c1ccc(-n2cnc3cccnc32)cc1`?
KDM5B inhibitor: inactive

What do the screens show for `N#Cc1cccc(CN2CCOC[C@H]2c2ncc(-c3ccc(Cl)cc3)[nH]2)c1`?
KDM5B inhibitor: inactive

Results for O=C1CSc2ccc(C(=O)OCC(=O)NC3CCCc4ccccc43)cc2N1 (centres undefined) ?
KDM5B inhibitor: inactive

How did COc1ccccc1CNC(=O)c1cc2n(n1)CC(c1ccc(Cl)cc1)OC2 (centres undefined) do in these assays?
KDM5B inhibitor: inactive

How did COc1ccc(C(=O)N2CCC(N3CCNC3=O)CC2)cc1 do in these assays?
KDM5B inhibitor: 89µM*

How did O=C(NCCc1cccnc1)c1ccc(F)cc1 do in these assays?
KDM5B inhibitor: inactive

How did Cc1cc(C)c(NC(=O)CN(C)CC(=O)NC(=O)NCc2ccccc2)c(C)c1 do in these assays?
KDM5B inhibitor: inactive

How did COc1ccc(OC)c(NC(=O)CC2CC3CCC2C3)c1 (centres undefined) do in these assays?
KDM5B inhibitor: inactive

Results for COCCn1ccc2c(C3=CCOCC3)nc(-c3cccc4[nH]ccc34)cc21 ?
KDM5B inhibitor: 35µM*

How did COC[C@@H]1CN(c2ncccn2)C[C@H]1C(=O)NCc1ccccc1OC do in these assays?
KDM5B inhibitor: 18µM*

Results for COc1ccc(NC(=O)c2nc3ccccc3nc2N2CCN(C)CC2)cc1 ?
KDM5B inhibitor: inactive

Results for C[S+](=O)([O-])c1ccc(-c2cc(C(=O)NCc3cccnc3)nn3cccc23)cc1 ?
KDM5B inhibitor: inactive
